Screening data deposited in PubChem by National Center for Advancing Translational Sciences (NCATS).
ALDH1A1 block: inhibitors of human aldehyde dehydrogenase 1A1; P00352; Purified ALDH1A1, NADH fluorescence, propionaldehyde substrate; Potency, µM (top dose mostly 75.3 µM), inactives show top-dose activity, negative = inhibition, actives largely listed as inhibitors; 220,000 compounds, 7.3% hits;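 further: potency means the concentration at half of the fitted maximal effect; plate controls were no enzyme wells and a reference inhibitor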
PNC inhibitor: blocks assembly of the perinucleolar compartment | PC3M PTB-GFP, PNC prevalence imaging, 16 h; stronger effect = lower value | activity change (PNC), negative = inhibition, % at 10 µM | 140,000 compounds, 3.1% hits | AID 2417;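 active means readout at or below -70, meaning at least 70% loss of cells showing the perinucleolar compartment, a nuclear body marking cancer cells; inconclusive means readout between -30 and a set limit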;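 further: plate controls were DMSO wells for no effect and camptothecin positive control wells for full effect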
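Compounds are pinned in duplicate onto adhered PC3M cells stably expressing GFP-tagged PTB and incubated 16 h at 37 C. Cells are then fixed, nuclei stained with Hoechst, and PNC-positive cells counted.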
ALOX12 inhib: blocks human 12-lipoxygenase activity. P18054. purified 12-hLO, xylenol orange hydroperoxide absorbance. Potency, µM (series often up to 57.1 µM), without a hit: at the highest dose activity change, negative = inhibition, actives largely listed as inhibitors. 150,000 compounds, 0.12% hits. AID 1452; active means well fitted inhibition curve with a large enough effect; inconclusive means small, poorly fitted or top-dose-only effect; further: potency means the concentration at half of the fitted maximal effect; nearly all actives have a fitted effect of over 55% in size
Target sequence (P18054 whole entry, looked up): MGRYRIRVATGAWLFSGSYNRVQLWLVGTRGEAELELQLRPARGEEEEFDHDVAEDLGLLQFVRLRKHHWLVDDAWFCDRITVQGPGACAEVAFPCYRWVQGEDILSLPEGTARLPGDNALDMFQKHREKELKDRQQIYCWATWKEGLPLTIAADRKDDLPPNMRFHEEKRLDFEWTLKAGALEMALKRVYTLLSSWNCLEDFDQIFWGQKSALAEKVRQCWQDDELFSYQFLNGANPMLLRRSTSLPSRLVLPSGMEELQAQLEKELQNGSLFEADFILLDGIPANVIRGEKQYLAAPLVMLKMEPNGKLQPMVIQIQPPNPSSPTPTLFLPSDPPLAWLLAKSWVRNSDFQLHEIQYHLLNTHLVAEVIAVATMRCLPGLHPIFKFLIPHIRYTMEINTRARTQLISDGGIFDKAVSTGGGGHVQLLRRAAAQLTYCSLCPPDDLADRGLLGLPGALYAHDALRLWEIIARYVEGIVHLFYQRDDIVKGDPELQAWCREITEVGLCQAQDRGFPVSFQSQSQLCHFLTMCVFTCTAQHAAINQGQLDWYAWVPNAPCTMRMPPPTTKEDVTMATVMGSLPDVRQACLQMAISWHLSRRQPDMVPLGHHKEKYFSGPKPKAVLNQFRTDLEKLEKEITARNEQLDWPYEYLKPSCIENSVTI
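Purified human 12hLO (150 nM), preincubated 15 min with compound, then 40 uM arachidonic acid for 30 min, room temperature, Hepes pH 7.0 with 0.01% Triton X-100. Hydroperoxide detected by ferrous iron/xylenol orange; 573/405 nm absorbance ratio gives reaction progress.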
Lamin A splicing: LMNA splicing modulation | 200,000 compounds, 0.01% hits | HeLa LMNA splicing GFP/RFP minigene ratio, 48 h | AID 1487 | Potency, µM (series often up to 46.1 µM), inactives show at the highest dose ratio change, negative = inhibition, actives largely listed as inhibitors; active means well fitted inhibition curve with a large enough effect in the signal ratio, with a control signal flat, not every such curve was filed as active; inconclusive means small, poorly fitted or top-dose-only effect, or effect the other way, or a change in a side signal; the % refers to the signal ratio; further: potency means the concentration at half of the fitted maximal effect
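Read-out is the ratio of GFP to DsRed2 object intensity, acquired by 488 nm laser-scanning cytometry on HeLa lamin A-EGFP minigene reporter cells. Compound incubation 48 hrs at 37 °C in Opti-MEM with 2% FBS; DMSO 0.5% final.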
HPGD inh: blocks human HPGD enzyme activity | P15428 | purified HPGD, NADH fluorescence kinetic, PGE2 substrate | Potency, µM, without a hit: top-dose activity change, negative = inhibition, most hits filed as inhibitors | 150,000 compounds, 4.3% hits; further: potency means the concentration at half of the fitted maximal effect
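20 nM HPGD preincubated 15 min at room temperature with compound in 50 mM Tris-HCl pH 8, 0.01% Tween 20. Started with 1 mM NAD+ and 30 uM prostaglandin E2; NADH fluorescence (360/450 nm) read 5 times over 30-s intervals, last minus first.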
Numbers without * were called inactive; [ ] = dose if it differs, or a comment. An excerpt weighted towards active compounds, which were near 10% of everything screened. Unless noted, the call rests on the fitted dose curve; in most records, active means well fitted inhibition curve with a large enough effect (not every such curve was filed as active); inconclusive means small, poorly fitted or top-dose-only effect, or another doubt; inactive means no such curve, though single readings can be large or run the other way. Unless noted, on the % scale 0 is the no-effect control and ±100 the full control effect.

Results for O=C(N/N=C/c1c(-c2ccccc2)[nH]c2ccccc12)c1cccnc1 ?
ALDH1A1 block: 1.4%; Lamin A splicing: inconclusive

How did O=c1[nH]c2ccc(Cl)cc2c(=O)n1Cc1ccco1 do in these assays?
ALDH1A1 block: inconclusive; PNC inhibitor: -12.8; ALOX12 inhib: -4.3%; Lamin A splicing: 0.9%; HPGD inh: 0.6%

What do the screens show for `Cc1cc(C)n2nc(SCN3C(=O)c4ccccc4C3=O)nc2n1`?
ALDH1A1 block: inconclusive; PNC inhibitor: 22.9; ALOX12 inhib: -9.0%; Lamin A splicing: 26.4%; HPGD inh: 22.4µM*

Results for [N-]=[N+]=Nc1ccc(C(=O)CSC[C@@H](NC(=O)CC[C@@H](N)C(=O)O)C(=O)NCC(=O)O)cc1 ?
ALOX12 inhib: -1.7%

How did Cc1cnc(CNc2ncnc3ccc(-c4ccccc4C#N)cc23)cn1 do in these assays?
ALDH1A1 block: -8.7%; ALOX12 inhib: -1.9%; Lamin A splicing: -1.8%; HPGD inh: -17.1%

How did COc1ccc(-n2c(/C=C/c3cccc(C(F)(F)F)c3)nc3ccccc3c2=O)cc1Cl do in these assays?
Lamin A splicing: -13.3%[46 µM]

How did COc1ccc(OCCCC(=O)NCC(C)C)cc1 do in these assays?
ALDH1A1 block: 4.8%; PNC inhibitor: inconclusive; ALOX12 inhib: -4.1%; Lamin A splicing: 2.7%; HPGD inh: 25.1µM*

What do the screens show for `COc1ccc(-c2cn3nc(N4CCCC(C(=O)Nc5ccccc5OC)C4)sc3n2)cc1` (configuration not stated)?
Lamin A splicing: -2.2%[46 µM]

What do the screens show for `COc1cccc(Nc2ncc3nc(-c4cccs4)c(=O)n(C[C@H]4CCCO4)c3n2)c1`?
ALDH1A1 block: -0.9%; Lamin A splicing: -27.1%

How did O=C1CC(Nc2ccc(N3CCOCC3)cc2)C(=O)N1CCc1ccccc1 (configuration not stated) do in these assays?
ALDH1A1 block: 25.1µM*; PNC inhibitor: 5.1; ALOX12 inhib: inconclusive; Lamin A splicing: 8.2%; HPGD inh: -9.6%

What do the screens show for `CC1/C=C/C=C/C=C/C=C/C=C/C=C/C=C/C(OC2OC(C)C(O)C(N)C2O)CC2O[C@@](O)(CC(O)CC(O)C(O)CCC(O)CC(O)CC(=O)OC(C)[C@H](C)C1O)CC(O)C2C(=O)O` (some centres not stated)?
ALDH1A1 block: inconclusive; ALOX12 inhib: -6.0%; HPGD inh: inconclusive

Results for CCOC(=O)N1CCN(S(=O)(=O)c2ccc(OCC)c3ccccc23)CC1 ?
ALDH1A1 block: inconclusive; PNC inhibitor: 17.8; ALOX12 inhib: -10.5%; Lamin A splicing: inconclusive; HPGD inh: 28.2µM*

Results for S=c1[nH]nc(COc2ccccc2)n1/N=C/c1ccccn1 ?
ALDH1A1 block: inconclusive; PNC inhibitor: 11.1; ALOX12 inhib: 1.6%; Lamin A splicing: 4.8%; HPGD inh: inconclusive

Results for CCN=C1S/C(=C\c2ccc(O)c(OCC)c2)C(=O)N1CC ?
ALDH1A1 block: inconclusive; PNC inhibitor: 75.1; ALOX12 inhib: -6.0%; Lamin A splicing: -2.2%; HPGD inh: -16.3%

How did C/C(=N\NC(=O)c1ccc(N(C)C)cc1)c1ccc(C)c(C)c1 do in these assays?
ALDH1A1 block: 14.1µM*; PNC inhibitor: -10.7; ALOX12 inhib: -3.4%; Lamin A splicing: -12.0%

Results for COc1ccc(NC(=O)CSC2=Nc3ccccc3C3=NC(CCC(=O)NCCc4ccccc4)C(=O)N23)c(OC)c1 (configuration not stated) ?
Lamin A splicing: -4.2%[46 µM]

Results for COc1ccc(C(=O)C2CCCN(C(=O)c3noc4c3CCCC4)C2)c(C)c1 (configuration not stated) ?
ALDH1A1 block: 5.01µM*; Lamin A splicing: 29.0%[46 µM]

How did CCOC(=O)C1CCCN(C(=O)c2ccc3c(c2)sc2nc(-c4cccc(OC)c4)cn23)C1 (configuration not stated) do in these assays?
Lamin A splicing: 10.8%[46 µM]

What do the screens show for `O=Cc1cnc(N2CCCCC2)s1`?
ALDH1A1 block: 3.55µM*; Lamin A splicing: 16.0%[46 µM]

How did CC(/C=N/NC(=O)c1cc(-c2ccncc2)nc2ccccc12)=C\c1ccco1 do in these assays?
ALDH1A1 block: inconclusive; PNC inhibitor: -87.1*; ALOX12 inhib: -1.9%; Lamin A splicing: inconclusive; HPGD inh: -21.1%

What do the screens show for `CCOC(=O)C(C(C)=O)=C1SC2CS(=O)(=O)CC2S1` (configuration not stated)?
ALDH1A1 block: 9.9%; PNC inhibitor: -126.9*; ALOX12 inhib: 2.8%; Lamin A splicing: -0.9%; HPGD inh: -10.9%

What do the screens show for `O=S1(=O)C[C@@H](O)[C@@H](Nc2ccc(Cl)cc2)C1`?
ALDH1A1 block: 11.2µM*; PNC inhibitor: inconclusive; ALOX12 inhib: 2.7%; Lamin A splicing: 10.3%; HPGD inh: -14.1%

How did C[N@@+]1(Cc2ccc(Cl)c(Cl)c2)CCC[C@@H]1c1ccc[n+](Cc2ccc(Cl)c(Cl)c2)c1 do in these assays?
ALDH1A1 block: 11.2%[13.5 µM]; ALOX12 inhib: -3.5%[11.4 µM]; HPGD inh: -6.9%

What do the screens show for `C[C@@H](CSC(=N)N)C(N)=O`?
ALDH1A1 block: 6.2%[13.5 µM]; ALOX12 inhib: -2.8%[11.4 µM]; HPGD inh: -3.9%

Results for CC(NC(=O)CSC(=S)N(C)C)C12CC3CC(CC(C3)C1)C2 (configuration not stated) ?
ALDH1A1 block: 12.6µM*; PNC inhibitor: -4.8; ALOX12 inhib: 4.1%; Lamin A splicing: -12.9%

How did CC1CCC(C(C)(C)O)CC2=C1CCC2C (configuration not stated) do in these assays?
ALDH1A1 block: 10.0%; ALOX12 inhib: 1.3%; Lamin A splicing: -10.0%; HPGD inh: 0.9%

What do the screens show for `Cc1ccc2c(c1)C1CN(C)CCC1N2C(=S)NC(=O)c1ccc(Br)cc1` (configuration not stated)?
ALDH1A1 block: 14.1µM*; Lamin A splicing: 6.1%[46 µM]

What do the screens show for `CC(C)(C)SCCNC(=O)c1ccccc1`?
ALDH1A1 block: -2.4%; PNC inhibitor: -17.7; ALOX12 inhib: -2.8%; Lamin A splicing: -3.9%; HPGD inh: -17.1%

What do the screens show for `Cc1ccc(NC(=O)CCNC(=O)c2ccccc2Cl)cc1S(=O)(=O)N(C)C`?
ALDH1A1 block: 3.1%; PNC inhibitor: inconclusive; ALOX12 inhib: 2.1%; Lamin A splicing: -0.2%; HPGD inh: -0.1%

What do the screens show for `Cn1c(=O)c2c(nc(SCCN3CCOCC3)n2Cc2cccc3ccccc23)n(C)c1=O`?
ALDH1A1 block: 22.4µM*; PNC inhibitor: 12.8; ALOX12 inhib: 2.6%; Lamin A splicing: 14.5%; HPGD inh: -7.3%

How did Cc1cc(Br)ccc1OCC(=O)N1CCCCCC1 do in these assays?
ALDH1A1 block: inconclusive; PNC inhibitor: 12.9; ALOX12 inhib: -1.3%; Lamin A splicing: 22.5%; HPGD inh: 39.8µM*

How did Cc1nc2ccccc2c(-c2ccccc2)c1CC(=O)O do in these assays?
ALDH1A1 block: 9.8%; PNC inhibitor: -10.2; ALOX12 inhib: 0.2%; Lamin A splicing: -4.2%; HPGD inh: -4.2%
